Assay results as given in ChEMBL document CHEMBL3988442, “University of Dundee, Small-Polar-MMV Screening Library” (2021).
For some assays here: Potency and affinity values are given separately.

Assays:
[1] = target: T1, Methionyl-tRNA synthetase, putative (Leishmania donovani (strain BPK282A1)) (UniProt E9BF75); test: Leishmania donovani Methionine tRNA synthetase (LdMetRS):v7. Dose response assay; type: functional; design: conc 80 nM, time 150 minutes
T1 sequence (whole entry): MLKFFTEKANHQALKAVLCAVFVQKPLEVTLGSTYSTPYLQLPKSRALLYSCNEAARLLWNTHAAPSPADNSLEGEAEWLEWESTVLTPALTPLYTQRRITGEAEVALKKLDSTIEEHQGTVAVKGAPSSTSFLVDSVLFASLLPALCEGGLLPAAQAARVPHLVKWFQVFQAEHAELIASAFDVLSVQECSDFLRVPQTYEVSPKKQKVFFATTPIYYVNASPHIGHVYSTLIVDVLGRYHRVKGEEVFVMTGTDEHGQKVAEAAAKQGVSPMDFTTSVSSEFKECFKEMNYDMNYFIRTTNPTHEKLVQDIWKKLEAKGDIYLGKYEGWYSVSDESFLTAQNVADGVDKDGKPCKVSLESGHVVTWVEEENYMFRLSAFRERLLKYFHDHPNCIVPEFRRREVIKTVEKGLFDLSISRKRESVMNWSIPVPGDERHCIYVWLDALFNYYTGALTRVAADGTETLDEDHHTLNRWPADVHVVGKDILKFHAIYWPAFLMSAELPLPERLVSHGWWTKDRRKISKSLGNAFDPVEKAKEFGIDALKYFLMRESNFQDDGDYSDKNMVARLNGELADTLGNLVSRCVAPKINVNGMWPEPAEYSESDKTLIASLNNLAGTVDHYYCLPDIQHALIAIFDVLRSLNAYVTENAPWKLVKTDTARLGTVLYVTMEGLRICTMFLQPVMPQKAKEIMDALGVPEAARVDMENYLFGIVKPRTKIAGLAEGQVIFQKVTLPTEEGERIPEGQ

[2] = target: Protein translocase subunit SecA (Escherichia coli (strain K12)) (UniProt P10408); test: Assay to Identify E. coli SecA ATPase Inhibitors; type: functional; design: scale not given: direction of the effect not stated beside the values; conditions: 30 µM
Protein translocase subunit SecA (Escherichia coli (strain K12)), sequence (P10408 whole entry): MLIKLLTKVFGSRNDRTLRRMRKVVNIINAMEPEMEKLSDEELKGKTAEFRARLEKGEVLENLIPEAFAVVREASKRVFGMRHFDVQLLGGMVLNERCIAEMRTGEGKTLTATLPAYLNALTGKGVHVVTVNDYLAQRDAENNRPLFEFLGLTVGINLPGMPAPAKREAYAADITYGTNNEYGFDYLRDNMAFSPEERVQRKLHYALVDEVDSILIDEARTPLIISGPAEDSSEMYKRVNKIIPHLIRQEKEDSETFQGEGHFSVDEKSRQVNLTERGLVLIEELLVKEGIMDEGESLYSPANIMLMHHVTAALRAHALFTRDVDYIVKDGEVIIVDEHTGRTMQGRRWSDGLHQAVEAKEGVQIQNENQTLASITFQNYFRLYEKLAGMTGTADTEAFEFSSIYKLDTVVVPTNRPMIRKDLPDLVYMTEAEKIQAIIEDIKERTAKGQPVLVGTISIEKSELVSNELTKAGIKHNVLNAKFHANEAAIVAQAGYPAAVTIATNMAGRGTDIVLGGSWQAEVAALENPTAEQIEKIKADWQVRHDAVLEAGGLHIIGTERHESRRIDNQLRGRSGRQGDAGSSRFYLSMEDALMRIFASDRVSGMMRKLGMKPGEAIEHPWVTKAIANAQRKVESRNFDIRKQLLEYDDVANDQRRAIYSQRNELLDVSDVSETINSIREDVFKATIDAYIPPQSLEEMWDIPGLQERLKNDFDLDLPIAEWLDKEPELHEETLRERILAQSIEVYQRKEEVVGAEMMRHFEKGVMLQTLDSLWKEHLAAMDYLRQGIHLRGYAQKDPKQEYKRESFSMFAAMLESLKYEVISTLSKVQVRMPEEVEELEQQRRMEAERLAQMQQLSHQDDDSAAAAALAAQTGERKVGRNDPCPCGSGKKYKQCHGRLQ

[3] = target: T2, Ubiquitin-activating enzyme e1, putative (Leishmania donovani (strain BPK282A1)) (UniProt E9BSI1); test: Leishmania donovani Ubiquitin Activating Enzyme (LdE1); type: functional; design: scale not given: direction of the effect not stated beside the values; conditions: 30 µM
T2 sequence (whole entry): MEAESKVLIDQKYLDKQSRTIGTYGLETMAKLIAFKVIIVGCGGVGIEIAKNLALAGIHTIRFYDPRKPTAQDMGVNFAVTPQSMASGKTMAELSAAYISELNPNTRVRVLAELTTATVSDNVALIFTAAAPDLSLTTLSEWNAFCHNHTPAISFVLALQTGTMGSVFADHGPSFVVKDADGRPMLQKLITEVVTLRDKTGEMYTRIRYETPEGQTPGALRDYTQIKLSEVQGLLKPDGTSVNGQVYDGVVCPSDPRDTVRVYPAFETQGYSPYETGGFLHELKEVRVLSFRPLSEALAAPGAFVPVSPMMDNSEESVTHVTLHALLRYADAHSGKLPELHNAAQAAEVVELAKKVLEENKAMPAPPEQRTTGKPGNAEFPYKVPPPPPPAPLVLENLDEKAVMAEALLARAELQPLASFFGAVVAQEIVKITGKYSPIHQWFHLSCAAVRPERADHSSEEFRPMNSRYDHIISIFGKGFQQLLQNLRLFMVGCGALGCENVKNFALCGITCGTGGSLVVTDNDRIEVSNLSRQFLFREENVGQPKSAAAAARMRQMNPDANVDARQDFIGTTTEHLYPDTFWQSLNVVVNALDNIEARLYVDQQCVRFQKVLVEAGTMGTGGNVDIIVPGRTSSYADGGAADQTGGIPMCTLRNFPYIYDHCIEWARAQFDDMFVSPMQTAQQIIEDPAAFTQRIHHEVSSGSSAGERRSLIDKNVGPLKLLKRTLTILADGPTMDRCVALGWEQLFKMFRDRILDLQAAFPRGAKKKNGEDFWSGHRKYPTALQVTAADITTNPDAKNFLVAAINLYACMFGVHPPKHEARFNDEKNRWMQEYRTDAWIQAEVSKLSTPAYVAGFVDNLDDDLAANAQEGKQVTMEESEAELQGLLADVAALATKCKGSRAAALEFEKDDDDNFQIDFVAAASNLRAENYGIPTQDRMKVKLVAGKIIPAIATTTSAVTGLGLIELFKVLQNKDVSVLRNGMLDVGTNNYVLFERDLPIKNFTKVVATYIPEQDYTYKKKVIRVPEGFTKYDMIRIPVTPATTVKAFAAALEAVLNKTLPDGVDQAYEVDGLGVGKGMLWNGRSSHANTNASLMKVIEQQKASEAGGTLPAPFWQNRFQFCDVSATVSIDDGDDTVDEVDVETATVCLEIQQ

[4] = target: AMP-activated protein kinase, AMPK (Homo sapiens) (UniProt P54646+O43741+P54619+Q9UGJ0+Q9Y478+Q13131+Q9UGI9); test: AMP-dependent Kinase enzyme assay. An in vitro enzyme assay that detects ADP turnover that is directly proportional to AMPK activity. This uses naive AMPK that is activated during the assay with MK-8722; type: functional; design: scale not given: direction of the effect not stated beside the values; conditions: 30 µM
[5] = target: Sialic acid-binding Ig-like lectin 9 (Homo sapiens) (UniProt Q9Y336); test: Hs-Siglec9 ALPHAscreen SOP 20170721; design: scale not given: direction of the effect not stated beside the values; conditions: 10 µM
Sialic acid-binding Ig-like lectin 9 (Homo sapiens), sequence (Q9Y336 whole entry): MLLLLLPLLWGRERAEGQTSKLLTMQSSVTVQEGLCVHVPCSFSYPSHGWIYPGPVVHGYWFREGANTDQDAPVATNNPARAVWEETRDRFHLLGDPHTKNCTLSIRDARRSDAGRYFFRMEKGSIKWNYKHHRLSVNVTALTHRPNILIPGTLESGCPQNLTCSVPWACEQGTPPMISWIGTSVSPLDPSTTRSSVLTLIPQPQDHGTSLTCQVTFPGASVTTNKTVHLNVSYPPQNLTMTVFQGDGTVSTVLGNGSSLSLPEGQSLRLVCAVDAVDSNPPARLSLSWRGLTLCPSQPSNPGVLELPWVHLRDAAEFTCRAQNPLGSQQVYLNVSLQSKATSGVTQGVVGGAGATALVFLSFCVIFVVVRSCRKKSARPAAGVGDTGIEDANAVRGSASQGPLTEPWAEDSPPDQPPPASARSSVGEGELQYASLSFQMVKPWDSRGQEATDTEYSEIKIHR

Trypanosoma cruzi = test: Trypanosoma cruzi phosphomannomutase and mannose-1-phosphate guanylyltransferase assay; type: functional; design: scale not given: direction of the effect not stated beside the values; conditions: 10 µM
[6] = target: T3, Arginase-2, mitochondrial (Homo sapiens) (UniProt P78540); test: in vitro enzyme assay to detect the production of urea directly proportional to the activity of Arginase II; type: functional; design: scale not given: in the data most compounds retested in dose-response had high values; conditions: 33.3 µM
T3 sequence (whole entry): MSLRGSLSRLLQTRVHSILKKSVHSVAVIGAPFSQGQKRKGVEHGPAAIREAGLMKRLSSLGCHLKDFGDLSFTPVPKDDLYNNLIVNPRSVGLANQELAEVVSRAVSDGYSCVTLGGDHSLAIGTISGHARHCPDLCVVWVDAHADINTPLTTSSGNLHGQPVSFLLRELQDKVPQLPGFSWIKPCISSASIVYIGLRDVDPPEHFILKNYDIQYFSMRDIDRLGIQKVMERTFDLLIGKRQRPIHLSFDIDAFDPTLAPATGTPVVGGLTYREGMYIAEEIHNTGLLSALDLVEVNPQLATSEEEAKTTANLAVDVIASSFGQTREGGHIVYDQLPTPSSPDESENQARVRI

[7] = target: T4, Proteasome subunit beta (Trypanosoma cruzi) (UniProt O96673); test: Trypanosoma cruzi proteasome chymotrypsin-like activity (TcProtChymo) assay.; type: functional; design: scale not given: in the data most compounds retested in dose-response had high values; conditions: 9.37 µM
T4 sequence (whole entry): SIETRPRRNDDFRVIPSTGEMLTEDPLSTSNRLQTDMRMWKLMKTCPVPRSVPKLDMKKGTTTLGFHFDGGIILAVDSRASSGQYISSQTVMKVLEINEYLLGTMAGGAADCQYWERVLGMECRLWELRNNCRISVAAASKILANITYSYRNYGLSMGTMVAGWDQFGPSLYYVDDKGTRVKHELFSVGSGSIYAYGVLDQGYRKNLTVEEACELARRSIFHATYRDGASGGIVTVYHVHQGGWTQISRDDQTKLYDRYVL

Homo sapiens = species: Homo sapiens; test: To identify inhibition of the IFN signalling (Jak-Stat) pathway via expression of an eGFP reporter gene under the control of an IFN-stimulated response element (ISRE) containing MxA promoter.; type: functional; design: scale not given: direction of the effect not stated beside the values; conditions: 30 µM
[8] = target: T5, Tyrosyl-tRNA synthetase, putative (Trypanosoma cruzi (strain CL Brener)) (UniProt Q4DSP6); test: Trypanosoma cruzi tyrosyl tRNA synthetase (TcYRS) _High Tyrosine SOP; type: functional; design: scale not given: in the data most compounds retested in dose-response had high values; conditions: 30 µM
T5 sequence (whole entry): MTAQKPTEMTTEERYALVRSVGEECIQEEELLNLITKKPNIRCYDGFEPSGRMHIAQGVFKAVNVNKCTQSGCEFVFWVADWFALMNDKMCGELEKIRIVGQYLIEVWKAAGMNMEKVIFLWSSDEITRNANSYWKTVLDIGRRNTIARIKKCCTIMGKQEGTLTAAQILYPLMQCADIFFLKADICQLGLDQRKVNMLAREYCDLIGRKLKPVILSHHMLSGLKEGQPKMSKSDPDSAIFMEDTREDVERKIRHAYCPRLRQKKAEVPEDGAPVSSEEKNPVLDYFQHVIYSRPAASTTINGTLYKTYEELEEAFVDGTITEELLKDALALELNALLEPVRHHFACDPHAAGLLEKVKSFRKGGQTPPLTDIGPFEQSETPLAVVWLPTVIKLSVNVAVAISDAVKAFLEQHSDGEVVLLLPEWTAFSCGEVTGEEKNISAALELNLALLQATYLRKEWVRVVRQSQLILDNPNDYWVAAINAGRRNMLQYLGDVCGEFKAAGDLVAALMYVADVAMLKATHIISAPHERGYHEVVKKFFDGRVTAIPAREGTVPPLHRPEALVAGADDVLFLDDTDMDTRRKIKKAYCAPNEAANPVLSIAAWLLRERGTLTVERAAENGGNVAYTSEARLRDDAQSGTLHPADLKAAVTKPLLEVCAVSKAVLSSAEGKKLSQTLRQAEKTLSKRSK

[9] = target: T5, Tyrosyl-tRNA synthetase, putative (Trypanosoma cruzi (strain CL Brener)); test: Trypanosoma cruzi tyrosyl tRNA synthetase (TcYRS) SOP; type: functional; design: scale not given: direction of the effect not stated beside the values; conditions: 30 µM
[10] = target: Chromo domain-containing protein 1 (Saccharomyces cerevisiae (strain ATCC 204508 / S288c) (Baker's yeast)) (UniProt P32657); test: ScCHD-1 Enzyme Inhibition Assay; type: functional; design: scale not given: in the data most compounds retested in dose-response had high values; conditions: 30 µM
Chromo domain-containing protein 1 (Saccharomyces cerevisiae (strain ATCC 204508 / S288c) (Baker's yeast)), sequence (P32657 whole entry, the tested form may be a part): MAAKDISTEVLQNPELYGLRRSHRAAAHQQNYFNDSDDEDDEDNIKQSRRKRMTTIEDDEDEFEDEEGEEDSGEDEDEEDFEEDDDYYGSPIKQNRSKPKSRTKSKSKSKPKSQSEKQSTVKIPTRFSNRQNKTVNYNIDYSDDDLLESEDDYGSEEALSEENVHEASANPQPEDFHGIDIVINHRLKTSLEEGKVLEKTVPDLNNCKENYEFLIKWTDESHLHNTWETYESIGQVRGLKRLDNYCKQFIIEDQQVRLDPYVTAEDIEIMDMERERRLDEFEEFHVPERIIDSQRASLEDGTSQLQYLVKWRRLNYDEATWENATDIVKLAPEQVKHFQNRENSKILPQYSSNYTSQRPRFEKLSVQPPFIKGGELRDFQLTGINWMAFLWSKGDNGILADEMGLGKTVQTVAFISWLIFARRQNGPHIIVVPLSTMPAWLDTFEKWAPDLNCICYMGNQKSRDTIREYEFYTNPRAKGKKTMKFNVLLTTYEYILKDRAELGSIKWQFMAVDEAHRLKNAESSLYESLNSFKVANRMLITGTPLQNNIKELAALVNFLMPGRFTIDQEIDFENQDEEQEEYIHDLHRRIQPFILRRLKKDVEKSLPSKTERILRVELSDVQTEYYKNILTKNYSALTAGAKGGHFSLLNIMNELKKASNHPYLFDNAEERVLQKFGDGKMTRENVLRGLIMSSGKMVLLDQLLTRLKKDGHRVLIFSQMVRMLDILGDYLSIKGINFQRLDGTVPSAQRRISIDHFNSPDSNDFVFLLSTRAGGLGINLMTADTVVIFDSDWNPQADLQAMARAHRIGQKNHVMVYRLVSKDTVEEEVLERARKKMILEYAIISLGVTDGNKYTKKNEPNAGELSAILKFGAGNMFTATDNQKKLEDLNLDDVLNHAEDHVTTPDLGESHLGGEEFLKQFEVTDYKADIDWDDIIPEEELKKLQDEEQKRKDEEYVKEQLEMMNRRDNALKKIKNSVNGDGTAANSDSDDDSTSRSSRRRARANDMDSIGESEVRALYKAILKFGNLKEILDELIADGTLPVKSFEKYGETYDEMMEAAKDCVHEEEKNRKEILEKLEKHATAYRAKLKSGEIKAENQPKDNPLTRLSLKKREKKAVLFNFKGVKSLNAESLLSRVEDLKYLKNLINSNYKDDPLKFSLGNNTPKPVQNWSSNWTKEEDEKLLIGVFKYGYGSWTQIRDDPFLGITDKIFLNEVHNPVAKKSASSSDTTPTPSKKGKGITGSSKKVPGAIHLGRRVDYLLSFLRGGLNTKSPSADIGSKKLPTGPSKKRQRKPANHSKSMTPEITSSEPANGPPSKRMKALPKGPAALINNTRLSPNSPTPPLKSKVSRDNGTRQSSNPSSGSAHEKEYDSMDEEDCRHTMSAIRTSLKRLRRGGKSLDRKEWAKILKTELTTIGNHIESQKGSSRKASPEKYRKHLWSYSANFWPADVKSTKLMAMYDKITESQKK

Compound `O=C(O)CN1CCC(F)(F)C2(CCN(c3ccccc3)C2)C1` (centres undefined) has a PXC50 ([1]; BOTTOM 0.682019073, HILLSLOPE 1.183129542, MAX_EFFECT 69.01408451, TOP 100.0) of 4.25, a PXC50 ([1]; BOTTOM 1.497780238, HILLSLOPE 1.024260355, MAX_EFFECT 65.37037037, TOP 100.0) of 4.23 and a PXC50 ([1]; BOTTOM -1.515302198, HILLSLOPE 0.859784414, MAX_EFFECT 63.76811594, TOP 100.0) of 4.28. The PXC50 ([1]; BOTTOM -4.436470638, HILLSLOPE 1.966892025, MAX_EFFECT 57.61821366, TOP 100.0) was 4.1 and the PXC50 ([1]; BOTTOM -10.23367543, HILLSLOPE 2.537985382, MAX_EFFECT 60.54421769, TOP 60.60381795) was 4.54.

`O=C(c1ccc(F)c(Cl)c1)N1C[C@@H]2CC[C@H](C1)N(Cc1ccccc1)C2` was tested, and the PXC50 ([1]; MAX_EFFECT 29.03225806) was under 4, the PXC50 ([1]; MAX_EFFECT 41.91419142) was under 4 and the PXC50 ([1]; MAX_EFFECT 44.92753623) was under 4. It also gave a Percent Effect [2] of -1.36%, a Percent Effect [3] of -13.7% and a Percent Effect [4] of 5.89%. The Percent Effect [5] was 19.2%, the Percent Effect (Trypanosoma cruzi) was -6.15% and the Percent Effect [6] was 1.6%. For the same compound, the Percent Effect [7] was 11.2%, the Percent Effect (Homo sapiens) was -10.1% and the Percent Effect [8] was 11.5%. The Percent Effect [9] was 25.9% and the Percent Effect [10] was 0.975%.

In the case of `Cc1cc(C)n(CCCn2cncc2-c2ccc3c(c2)CC(C)N3C)n1` (centres undefined), the PXC50 ([1]; BOTTOM 4.401789899, HILLSLOPE 1.374668367, MAX_EFFECT 53.02013423, TOP 100.0) is reported as 4.02, the PXC50 ([1]; BOTTOM 5.049738187, HILLSLOPE 0.795238386, MAX_EFFECT 63.88888889, TOP 100.0) is reported as 4.3 and the PXC50 ([1]; BOTTOM 6.889933183, HILLSLOPE 1.019311149, MAX_EFFECT 71.9237435, TOP 100.0) is reported as 4.34. For the same compound, the PXC50 ([1]; MAX_EFFECT 6.666666667) was under 4 and the PXC50 ([1]; MAX_EFFECT 21.73913043) was under 4.

With `Cn1ncc2c(NCCO)nc(Nc3ccc(F)c(F)c3)nc21` the PXC50 ([1]; BOTTOM 1.675324724, HILLSLOPE 0.887004354, MAX_EFFECT 86.8852459, TOP 97.31963994) was 5.01, the PXC50 ([1]; BOTTOM 3.874295481, HILLSLOPE 1.000014766, MAX_EFFECT 87.03703704, TOP 93.55609097) was 5.08 and the PXC50 ([1]; BOTTOM 3.975924252, HILLSLOPE 0.806965021, MAX_EFFECT 84.10596026, TOP 99.5157675) was 4.91. For the same compound, the PXC50 ([1]; BOTTOM 7.489204203, HILLSLOPE 1.122010423, MAX_EFFECT 83.60655738, TOP 90.20006383) was 4.96 and the PXC50 ([1]; BOTTOM -1.215365939, HILLSLOPE 0.665929937, MAX_EFFECT 87.19646799, TOP 108.6182019) was 4.92.
